# Several values for one entry are separate records, joined by “and”; a condition that tells them apart may be missing. Equal entries are not always repeated. Records with an inconclusive call do not appear. Where a call stands in place of a potency, no number is given. Values without a mark were called inactive. Activity calls are given as the source filed them. The call rests on the fitted dose curve; in most records, active means well fitted curve in the direction sought with a large enough effect; inconclusive means small, poorly fitted or top-dose-only effect, or another doubt; inactive means no such curve, though single readings can be large; an effect the other way counts as inactive or inconclusive.
# Experiments:
# CRL-7250 = normal cell line; assay: Cytotoxic Profiling of Annotated Libraries Using Quantitative High-Throughput Screening (AID 1296008); details: Five cell lines viability, CellTiter-Glo ATP luminescence, 48-72 h; max response: active compounds read low; further: nearly all actives have a fitted effect of over 60% in size; further: potency means the concentration at half of the fitted maximal effect
# Method in brief: (§1)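 Cytotoxicity was measured as CellTiter-Glo ATP luminescence, read after 10 min at room temperature. Compound treatment of the cells lasted 48 or 72 hr at 37 degrees Celsius in a qHTS format.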
# HEK293 = assay: as above; details: Five cell lines viability, CellTiter-Glo ATP luminescence, 48-72 h; max response: active compounds read low
# Method in brief: as §1
# HaCat [1] = assay: as above; details: Five cell lines viability, CellTiter-Glo ATP luminescence, 48-72 h; max response: active compounds read low
# Method in brief: as §1
# KB-3-1 = assay: as above; details: Five cell lines viability, CellTiter-Glo ATP luminescence, 48-72 h; max response: active compounds read low
# Method in brief: as §1
# MCC-13 = assay: qHTS assay to identify novel small-molecules to repurpose for Merkel cell carcinoma treatment (AID 1296009); details: MCC and control cell lines, CellTiter-Glo viability, 72 h; series mostly up to 46 µM; further: nearly all actives have a fitted effect of over 60% in size; further: potency means the concentration at half of the fitted maximal effect
# Method in brief: (§2)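 72 hr, 37 degree celsius; NPC 8-pt / MIPE 11-pt dose response; compound pinned in DMSO; CellTiter-Glo, 10 min RT, luminescence; normalized to no-cell and DMSO controls.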
# MCC-26 = assay: as above; details: MCC and control cell lines, CellTiter-Glo viability, 72 h; series mostly up to 46 µM
# Method in brief: as §2
# MKL-1 = assay: as above; details: MCC and control cell lines, CellTiter-Glo viability, 72 h; series mostly up to 46 µM
# Method in brief: as §2
# MKL-2 = assay: as above; details: MCC and control cell lines, CellTiter-Glo viability, 72 h; series mostly up to 46 µM
# Method in brief: as §2
# UISO = assay: as above; details: MCC and control cell lines, CellTiter-Glo viability, 72 h; series mostly up to 46 µM
# Method in brief: as §2
# WaGa = assay: as above; details: MCC and control cell lines, CellTiter-Glo viability, 72 h; series mostly up to 46 µM
# Method in brief: as §2
# C33A = assay: Primary qHTS to identify gynecologic anti-cancer compounds using libraries of approved drugs and bioactive compounds (AID 1345084); details: Gynecologic cancer cell panel viability, ATPlite luminescence, 48 h; series mostly up to 57.5 µM; further: nearly all actives have a fitted effect of over 55% in size
# Method in brief: (§3)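 Cell viability after 48 h drug treatment, ATPlite luminescence readout; five doses.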
# NIH3T3 [2] = assay: Cytotoxic Profiling of Annotated Libraries Using Quantitative High-Throughput Screening (AID 1296008); details: Five cell lines viability, CellTiter-Glo ATP luminescence, 48-72 h; max response: active compounds read low; further: nearly all actives have a fitted effect of over 60% in size; further: potency means the concentration at half of the fitted maximal effect
# Method in brief: as §1
# CAOV3 = assay: Primary qHTS to identify gynecologic anti-cancer compounds using libraries of approved drugs and bioactive compounds (AID 1345084); details: Gynecologic cancer cell panel viability, ATPlite luminescence, 48 h; series mostly up to 57.5 µM; further: nearly all actives have a fitted effect of over 55% in size
# Method in brief: as §3
# HACAT [3] = assay: qHTS assay to identify novel small-molecules to repurpose for Merkel cell carcinoma treatment (AID 1296009); details: MCC and control cell lines, CellTiter-Glo viability, 72 h; at 44.8 µM (top of the series) unless noted; further: nearly all actives have a fitted effect of over 60% in size; further: potency means the concentration at half of the fitted maximal effect
# Method in brief: as §2
# NIH3T3 [4] = assay: as above; details: MCC and control cell lines, CellTiter-Glo viability, 72 h; at 44.8 µM (top of the series) unless noted
# Method in brief: as §2
smiles,measurement,setting,value
COc1cc2nc(-c3ccc(N4CCN(C)CC4)cc3)nc(NCCN3CCOCC3)c2cc1OC,Potency,CRL-7250,1.66 µM (active)
same,Potency,HEK293,5.8 µM (active)
same,Potency,HaCat [1],935 nM (active)
same,Potency,KB-3-1,66.2 nM (active)
same,Potency,MCC-13,9.35 µM (active)
same,Potency,MCC-26,9.35 µM (active)
same,Potency,MKL-1,0.0235 µM (active)
same,Potency,MKL-2,0.105 µM (active)
same,Potency,UISO,0.118 µM (active)
same,Potency,WaGa,0.118 µM (active)
same,Potency,C33A,inactive
COc1ccc2cccc(CCNC(C)=O)c2c1,max response,CRL-7250,-2.32%
same,max response,HEK293,4.38%
same,max response,HaCat [1],-1.39%
same,max response,KB-3-1,2.52%
same,max response,NIH3T3 [2],-3.32%
same,Potency,MCC-13,inactive
same,Potency,MKL-1,inactive
same,Potency,MKL-2,inactive
same,Potency,UISO,inactive
same,Potency,WaGa,inactive
same,Potency,C33A,inactive
same,Potency,CAOV3,inactive
CC(C)NCC(O)COc1cccc2[nH]ccc12 (stereo not drawn),max response,CRL-7250,-21.3% and 3.12%
same,max response,HEK293,-23%
same,max response,HaCat [1],-22.9% and 1.98%
same,max response,KB-3-1,13.5% and 2.02%
same,max response,NIH3T3 [2],-7.28% and 1.44%
same,Potency,MCC-13,inactive
same,Potency,MKL-1,inactive
same,Potency,MKL-2,inactive
same,Potency,UISO,inactive
same,Potency,WaGa,inactive
same,Potency,C33A,inactive
same,Potency,CAOV3,inactive
COC1CCC(N(C(=O)C2CCC(C)CC2)c2cc(C3=CCCCC3)sc2C(=O)O)CC1 (stereo not drawn),max response,CRL-7250,-4.75%
same,max response,HEK293,-22.6%
same,max response,HaCat [1],-16%
same,max response,KB-3-1,-3.16%
same,max response,NIH3T3 [2],-0.413%
same,Potency,MCC-13,inactive
same,Potency,MKL-1,inactive
same,Potency,MKL-2,inactive
same,Potency,UISO,inactive
same,Potency,WaGa,inactive
O=C1NC(=O)C(=Cc2ccc3c(c2)OC(F)(F)O3)S1,max response,CRL-7250,-15.6%
same,max response,HEK293,-24.8%
same,max response,HaCat [1],-0.402%
same,max response,NIH3T3 [2],-19.2%
same,Potency,MCC-13,inactive
same,Potency,MCC-26,inactive
same,Potency,MKL-1,inactive
same,Potency,MKL-2,inactive
same,Potency,UISO,inactive
O=C(O)CCC1CCC(c2cc(F)ccc2F)(S(=O)(=O)c2ccc(Cl)cc2)CC1 (stereo not drawn),outcome,CRL-7250,inactive
same,max response,HEK293,-15.1%
same,outcome,HaCat [1],inactive
same,outcome,KB-3-1,inactive
same,outcome,HACAT [3],inactive
same,Potency,MCC-13,inactive
same,Potency,MCC-26,inactive
same,Potency,MKL-1,inactive
same,Potency,UISO,inactive
Cc1nc(N)sc1-c1ccnc(Nc2ccc(N3CCOCC3)cc2)n1,Potency,CRL-7250,9.35 µM (active) and 5.17 µM (active)
same,Potency,HEK293,10.5 µM (active) and 7.31 µM (active)
same,Potency,HaCat [1],18.7 µM (active) and 1.16 µM (active)
same,Potency,KB-3-1,1.66 µM (active) and 1.64 µM (active)
same,Potency,NIH3T3 [2],11.8 µM (active) and 1.84 µM (active)
same,Potency,MCC-26,inactive
same,Potency,MKL-2,inactive
CCNc1cc(NC2CCC(O)CC2)nc(Nc2ccc3c(ccn3Cc3ccccc3)c2)n1 (stereo not drawn),max response,CRL-7250,1.87%
same,Potency,HEK293,20.9 µM (active)
same,outcome,HaCat [1],inactive
same,outcome,NIH3T3 [2],inactive
same,outcome,HACAT [3],inactive
same,Potency,MCC-13,inactive
same,Potency,MKL-1,inactive
same,outcome,NIH3T3 [4],inactive
same,Potency,UISO,inactive
same,Potency,WaGa,inactive
CN1CCN(CCOc2cc(OC3CCOCC3)c3c(Nc4c(Cl)ccc5c4OCO5)ncnc3c2)CC1,Potency,CRL-7250,10.3 µM (active)
same,Potency,HEK293,26.4 µM (active) and 16.4 µM (active)
same,Potency,HaCat [1],3.32 µM (active) and 366 nM (active)
same,max response,KB-3-1,2.81% and -8.03%
same,Potency,NIH3T3 [2],1.66 µM (active) and 651 nM (active)
same,Potency,MKL-1,inactive
same,Potency,MKL-2,inactive
same,Potency,UISO,inactive
same,Potency,WaGa,inactive
CC(C)(C)Cn1c(N)nc2ccc(-c3[nH]c(C(C)(C)C)nc3-c3ccc(F)cc3)nc21,max response,CRL-7250,-25.6% and -19.9%
same,Potency,HEK293,11.6 µM (active)
same,Potency,HaCat [1],5.9 µM (active) and 4.61 µM (active)
same,Potency,MCC-26,inactive
same,Potency,MKL-1,inactive
same,Potency,MKL-2,inactive
same,Potency,C33A,inactive
O=C(NCc1ccccc1)c1csc(Nc2ccncn2)n1,Potency,CRL-7250,11.8 µM (active)
same,Potency,HEK293,5.26 µM (active)
same,outcome,HaCat [1],inactive
same,max response,KB-3-1,3.38% and -16.6%
same,outcome,HACAT [3],inactive
same,Potency,MKL-1,8.33 µM (active)
same,Potency,UISO,23.5 µM (active)
same,Potency,C33A,inactive
CC(C)(C)NC(=O)Nc1cccc(Nc2ncc(F)c(NC(C)(C)CO)n2)c1,max response,CRL-7250,-1.2% and -11%
same,Potency,HEK293,11.8 µM (active)
same,Potency,HaCat [1],10.5 µM (active) and 16.4 µM (active)
same,Potency,KB-3-1,18.7 µM (active) and 20.6 µM (active)
same,Potency,MCC-13,inactive
same,Potency,MCC-26,inactive
same,Potency,MKL-2,inactive
same,Potency,UISO,inactive
same,Potency,C33A,inactive

# Source: PubChem BioAssay (NCATS)
